From PubChem BioAssay (NCI) come the findings set out here.

Some test systems named below: DU-145 prostate; K-562 leukemia; MALME-3M melanoma; MDA-MB-231 breast; RXF 393 renal; SF-268 CNS; SF-295 CNS; SF-539 CNS; UACC-257 melanoma; M14 melanoma; HCT-15 colon; HT29 colon; SNB-19 CNS; U251 CNS; PC-3 prostate; UACC-62 melanoma; LOX IMVI melanoma; SK-MEL-28 melanoma; SNB-75 CNS; SK-MEL-5 melanoma.
Test in all cases: NCI-60 one-dose screen, 48 h (100 = growth as untreated, 0 = no growth, -100 = all killed)
Common to all, as to details: 10 µM unless noted

Each structure is given as a SMILES string. About 83,000 compounds went through this panel and 20% of them were active in at least one assay; those are over-represented in the sample as a whole.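 Cells were grown in 96-well plates and exposed to the test compound at a single concentration for 48 hours; results are reported as percent growth, with values below 10 considered active.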 Unmarked numbers belong to inactive results. Active and inactive are the calls of the source.

Consider `Cc1cc(O)c(C2=NN(c3ccc(S(N)(=O)=O)cc3)C(c3ccccc3Cl)C2)cc1Cl` (stereo not given), for which the growth in the experiment on DU-145 prostate was 4.85% (active); with K-562 leukemia, -18% (active); in the experiment on MALME-3M melanoma, 34.9%; with MDA-MB-231 breast it was 20%; with RXF 393 renal, -11.7% (active); in the experiment on SF-268 CNS, 11.6%. Also, the growth in the experiment on SF-295 CNS was 63%; with SF-539 CNS, 41.9%; with UACC-257 melanoma, 65.2%; in the experiment on M14 melanoma it was -11.9% (active); with HCT-15 colon it was 34.8%; with HT29 colon, 0.516% (active). Moreover, the growth in the experiment with SNB-19 CNS is 58.1%; in the experiment with U251 CNS, 7.79% (active); in the experiment on PC-3 prostate, 10.9%; in the experiment with UACC-62 melanoma it was 45.1%; in the experiment with LOX IMVI melanoma, -83.7% (active); with SK-MEL-28 melanoma it was 63.2%.
Turning to `COc1cc(/C=N/NC(=O)Cn2c(C(C)C)nc3ccccc32)ccc1O`, the growth is 110% in the experiment on DU-145 prostate; 100% in the experiment on K-562 leukemia; 105% in the experiment with MALME-3M melanoma; 95.5% with MDA-MB-231 breast; 95.7% in the experiment with RXF 393 renal; 91.2% with SF-268 CNS. Also, the growth in the experiment on SF-295 CNS is 104%; in the experiment with SF-539 CNS, 94.4%; in the experiment with UACC-257 melanoma, 98.2%; in the experiment with M14 melanoma, 92.6%; with HCT-15 colon it was 98.7%; with HT29 colon, 98.2%. For the same compound, the growth with SNB-75 CNS is 81.5%; with SNB-19 CNS, 99.4%; in the experiment with U251 CNS, 110%; in the experiment with PC-3 prostate, 94.8%; with UACC-62 melanoma, 89.8%; in the experiment on LOX IMVI melanoma it was 102%. The growth in the experiment on SK-MEL-28 melanoma was 109%.
Regarding `O=C1CCC2=C3C4CCCCC4C(=O)C4CCCC(OC2C1)C34` (stereo not given), the growth with DU-145 prostate is 0.534% (active); with K-562 leukemia, 5.63% (active); in the experiment on MALME-3M melanoma it was -33% (active); in the experiment on MDA-MB-231 breast it was 28%; in the experiment on RXF 393 renal, -80.8% (active); in the experiment on SF-268 CNS, 3.25% (active). Further, the growth is 33.4% in the experiment with SF-295 CNS; 4.64% (active) in the experiment with SF-539 CNS; 28.8% with UACC-257 melanoma; 0.565% (active) with M14 melanoma; 4.39% (active) in the experiment with HCT-15 colon; 85.6% in the experiment on HT29 colon. Moreover, the growth in the experiment with SNB-19 CNS was 34.1%; with U251 CNS it was 4.33% (active); with PC-3 prostate, 46.7%; in the experiment on SK-MEL-5 melanoma it was -77.9% (active); with UACC-62 melanoma it was 50.3%; in the experiment with LOX IMVI melanoma, 1.47% (active). The growth with SK-MEL-28 melanoma is 52%.
In the case of `COc1ccc(OC)c2c1[nH]c(=O)c1c3ncccc3cn21`, the growth was 26.3% with DU-145 prostate; 32% in the experiment with K-562 leukemia; 60.2% in the experiment on MALME-3M melanoma; 41.4% with MDA-MB-231 breast; 12.7% with RXF 393 renal; 34.2% in the experiment on SF-268 CNS. In addition, the growth in the experiment with SF-295 CNS is -3.56% (active); in the experiment with SF-539 CNS it was 37.2%; in the experiment on UACC-257 melanoma, 37.4%; with M14 melanoma it was 39.7%; with HCT-15 colon, 22.8%; in the experiment on HT29 colon, -9.43% (active). Further, the growth was 30.3% in the experiment with SNB-19 CNS; 22.5% in the experiment with U251 CNS; 33.6% in the experiment on PC-3 prostate; 33.3% in the experiment on SK-MEL-5 melanoma; 23.4% in the experiment on UACC-62 melanoma; 8.59% (active) in the experiment on LOX IMVI melanoma. Further, the growth in the experiment on SK-MEL-28 melanoma was 64.3%.
With `CCOc1c(C#N)nnc2c(C#N)c(NC(=O)c3ccccc3)nn12`, the growth was 109% with DU-145 prostate; 98.6% in the experiment with K-562 leukemia; 103% in the experiment on MALME-3M melanoma; 100% in the experiment on MDA-MB-231 breast; 110% in the experiment with RXF 393 renal; 98.8% in the experiment on SF-268 CNS. Further, the growth was 104% in the experiment with SF-295 CNS; 95.3% in the experiment on SF-539 CNS; 97% in the experiment with UACC-257 melanoma; 99.1% in the experiment with M14 melanoma; 106% in the experiment with HCT-15 colon; 106% in the experiment with HT29 colon. For the same compound, the growth in the experiment with SNB-75 CNS was 79.8%; with SNB-19 CNS it was 100%; with U251 CNS, 95.6%; in the experiment with PC-3 prostate it was 100%; with UACC-62 melanoma it was 101%; in the experiment with SK-MEL-28 melanoma it was 104%.
For the compound `Cc1ccc(Cc2cnc(NC(=O)c3ccc4noc(-c5ccccc5)c4c3)s2)cc1`, the growth is 102% in the experiment with DU-145 prostate; 91.2% with K-562 leukemia; 106% with MALME-3M melanoma; 94.8% in the experiment on MDA-MB-231 breast; -4.67% (active) in the experiment with RXF 393 renal; 98.9% in the experiment on SF-268 CNS. The growth with SF-295 CNS was 95.9%; in the experiment with SF-539 CNS it was 94.7%; in the experiment with UACC-257 melanoma it was 99.3%; in the experiment on M14 melanoma, 93.4%; in the experiment on HCT-15 colon it was 88.6%; with HT29 colon it was 65.3%. The growth in the experiment with SNB-19 CNS was 92.2%; in the experiment with U251 CNS, 96.3%; with PC-3 prostate it was 75.2%; with SK-MEL-5 melanoma, 94.9%; in the experiment with UACC-62 melanoma, 77%; in the experiment on LOX IMVI melanoma, 93.1%. Also, in the experiment on SK-MEL-28 melanoma, the growth is 99%.
With `Fc1cnc(NC2CC2)nc1-c1cnc2ccc(N3CCOCC3)cn12`, the growth in the experiment on DU-145 prostate is 7.39% (active); in the experiment on K-562 leukemia, 10.9%; in the experiment on MALME-3M melanoma it was -33.7% (active); with MDA-MB-231 breast, 2.98% (active); in the experiment with RXF 393 renal it was -47.1% (active); in the experiment on SF-268 CNS, 0.958% (active). Further, the growth in the experiment on SF-295 CNS is 3.46% (active); in the experiment with SF-539 CNS it was -35% (active); in the experiment on UACC-257 melanoma, -7.35% (active); with M14 melanoma, -26% (active); in the experiment on HCT-15 colon it was 1.15% (active); in the experiment with HT29 colon, 0.985% (active). Further, the growth in the experiment on SNB-19 CNS was 11.5%; with U251 CNS it was 8.28% (active); with PC-3 prostate, 5.58% (active); in the experiment with SK-MEL-5 melanoma it was -53.1% (active); with UACC-62 melanoma it was -80.6% (active); in the experiment on LOX IMVI melanoma, 4.17% (active). In the experiment on SK-MEL-28 melanoma, the growth was -4.09% (active).
In the case of `O=c1ccn2nc3ccccc3c2[nH]1`, the growth in the experiment on DU-145 prostate is 128%; with K-562 leukemia, 98.5%; in the experiment on MALME-3M melanoma, 86.7%; with MDA-MB-231 breast it was 91.3%; in the experiment with RXF 393 renal, 123%; in the experiment on SF-268 CNS it was 110%. Further, the growth is 118% in the experiment with SF-295 CNS; 95.9% in the experiment on SF-539 CNS; 130% in the experiment on UACC-257 melanoma; 98.6% with M14 melanoma; 91.7% in the experiment on HCT-15 colon; 96.1% with HT29 colon. The growth with SNB-19 CNS is 95.5%; in the experiment with U251 CNS, 96.4%; in the experiment with PC-3 prostate, 88%; with SK-MEL-5 melanoma it was 96%; in the experiment with UACC-62 melanoma it was 92.5%; with LOX IMVI melanoma it was 96.3%. Moreover, in the experiment with SK-MEL-28 melanoma, the growth is 182%.
